Measured values published in PubChem BioAssay AID493208 (National Center for Advancing Translational Sciences (NCATS), 2011).
Out of some 44,000 compounds screened, about 340 (0.77%) were called active. Another 5% or so got no clear call; they are omitted. Shown is part of a subset that was picked to be rich in actives. A number with no mark means an inactive call. Calls come from the whole dose curve; as a rule, active = well fitted inhibition curve with a large enough effect; inconclusive = small, poorly fitted or top-dose-only effect; inactive = flat fitted curve, though single readings scatter.

Experiment: Acumen qHTS Assay for Inhibitors of the mTORC1 Signaling Pathway in MEF (Tsc2-/-, p53-/-) Cells: Sytravon; note: nearly all actives have a fitted effect of over 50% in size
Details: phospho-rpS6 immunofluorescence/PI, 24 h; series mostly up to 38.3 µM; activity change, negative = inhibition: at the top concentration
Description: NIH Molecular Libraries Probe Production Centers Network [MLPCN] NIH Chemical Genomics Center [NCGC] MLPCN Grant: NS059428-01 Assay Submitter (PI): Blenis, John; Hoffman, Greg; Harvard University NCGC Assay Overview: The mammalian target of rapamycin (mTOR) is an intracellular serine/threonine kinase Aberrant regulation of mTOR signaling plays a causative role in a number of human diseases, including cancer, benign tumors such as lymphangioleiomyomatosis (LAM) and Tuberous Sclerosis Complex (TSC), and metabolic diseases such as diabetes and obesity. This project aims to identify inhibitors of ribosomal protein S6 (rpS6) phosphorylation. The phosphorylation of rpS6 is a key event downstream of mTOR activation. The assay uses a phospho-specific antibody of phospho-rpS6 to detect inhibitors of mTOR activation. Mutations in the Tsc1 and Tsc2 genes are the underlying genetic lesions responsible for TSC, causing constitutive activation of the mTORC1 pathway and leading to profound effects on cell metabolism. Aberrant metabolism in cancer has recently received significant attention as a target to develop therapeutic agents in the treatment of cancer.1 As Tsc2-/- cells have lost the ability to respond to energy and growth factor deprivation, these cells are unable to properly down regulate cellular biosynthetic processes in response to metabolic stress, and are thus extremely sensitive to glucose deprivation-induced death.2 A central goal of this project is to explore the unique cell survival and metabolic properties of cells with Tsc1 or Tsc2 by screening for compounds that selectively target the Tsc2-/- MEFs by screening both Tsc2-/- and WT MEF cell lines. We hope to better understand these aspects of TSC physiology in order to exploit them for therapeutic benefit.
NCGC Acumen Assay Protocol Summary: For quantitative high throughput analysis of mTORC1 signaling, we developed a cell-based assay for immuno-fluorescence based detection of rpS6 phosphorylation on the Acumen Explorer that will be used a platform for the primary small molecule screen. Mouse embryonic fibroblasts (MEFs) are cultured in 1536-well plates using DMEM + 10% FBS. Twenty-four hrs after plating, test compounds (solubilized in DMSO) are delivered and incubated with the cells for 24 hrs at 37 degree Celsius. Following the incubation, media with compound is aspirated and the cells are fixed in 4% paraformaldehyde (PFA) containing PBS + 0.2% TX-100. Next, PFA is aspirated, cells are washed two times with PBS plus 0.2% TX-100 and the cells are blocked for 1 hr at room temperature (blocking buffer: LiCOR Blocking Buffer plus 0.2% TX-100). […] Cells are washed two times with PBS plus 0.2% TX-100, and stained with 10 uM propidium iodide (PI) for 20-25 minutes for cell number measurement (1:500 dilution of Hoescht staining is also added for IN Cell imaging). The plates are scanned on the Acumen Explorer laser scanning instrument (TTP Labtech) using the 488nm laser for simultaneous excitation of the Alexa-488 and PI. […] The normalized phospho-S6 staining is calculated as the ratio of the integrated Alexa 488 intensity divided by the integrated PI intensity for the single concentration rapamycin control (7.5 nM) and DMSO columns. […] Inhibition of the pathway is defined based on the normalized phospho-S6 intensity in rapamycin treated cells. Active cells are defined as those with a normalized phospho-S6 staining above this threshold, and each treatment is reported as the % positive cells in the well, where thresholds are defined by selecting wells with the highest and lowest signal and differentiating between the % non-active and % active populations. In addition to the pathway specific phospho-S6 endpoint, the number of PI stained cells from the Acumen is recorded as a measure of cell viability. The primary screen was performed with a MEF cell line in a defined genetic background, Tsc2-/-, p53-/- cell line stably transfected with an empty vector control (Tsc2-/- MEF).
Potency is the fitted concentration of half-maximal effect.

Structure (SMILES)	activity change, negative = inhibition [%]	Potency
COCCNC(=O)CSc1nc(-c2ccccc2)[nH]c1-c1ccc(C)cc1	-5.91	–
O=C(NCc1ccc2c(c1)CCN2C(=O)c1ccccc1)c1ccccc1	1.91	–
CCC(=O)N1CCc2cc(CNC(=O)Nc3ccccc3Cl)ccc21	-1.13	–
CCOc1cccc(CC(=O)N2CCc3c([nH]c4ccccc34)C2c2ccc(OC)cc2)c1OCC (stereo not drawn)	9.34	–
CCCN1C(=O)C(O)(CC(=O)c2ccc(CC)cc2)c2cc(Br)ccc21 (stereo not drawn)	–	4.65 µM (active)
CCOc1ccccc1NC(=O)CSc1ncc(S(=O)(=O)c2ccc(C(C)(C)C)cc2)c(=O)[nH]1	1.68	–
COc1ccccc1NC(=O)c1sc2nc(C)c(C(=O)Nc3ccc(Cl)cc3)c(-c3ccc(Br)cc3)c2c1N	0	–
Cc1ccc(NC(=O)c2cc3cc(C)ccc3n2C)cc1	-1.67	–
Cc1cc(NC(=O)c2cccc(Cl)c2)ccc1-c1cc2ccccc2oc1=O	1.45	–
O=C(Nc1ccccc1Cl)N1CCC(CN2CCCCC2)CC1	-6.23	–
Cc1ccc(C(=O)CC2(O)C(=O)N(CCc3ccccc3)c3ccc(Br)cc32)cc1 (stereo not drawn)	-4.49	–
CCOc1ccc(C(=O)/C=C/c2cn(CC(O)CN3CCCCCC3)c3ccccc23)cc1 (stereo not drawn)	–	14.7 µM (active)
CCc1ccc(C2CC(=O)c3c([nH]c(C(=O)OCc4ccc(C)cc4)c3C)C2)cc1 (stereo not drawn)	-16.6	–
Cc1c(NC(=O)c2cc(-c3ccc(Br)cc3)on2)c(=O)n(-c2ccccc2)n1C	-28.7	–
CCOc1ccc(N(Cc2ccccc2)C(=O)c2nc(SCC)ncc2Cl)cc1	-13	–
O=C(C1CCCN(S(=O)(=O)c2cccc3nonc23)C1)N1CCN(c2ccccc2F)CC1 (stereo not drawn)	-2.91	–
COc1ccc(-n2c(SCC(N)=O)nc3c(oc4ccccc43)c2=O)cc1	-0.0565	–
COc1ccc(-c2noc(CSc3nc4ccc(C)cc4[nH]3)n2)cc1	2.06	–
Cc1ccc(-n2c(=O)c3cccnc3n2CC(=O)Nc2ccccc2C(F)(F)F)cc1C	3.08	–
CCOc1ccc(CCNC(=O)c2ccc3c(c2)sc2nc(-c4ccc(F)cc4)cn23)cc1OCC	-3.54	–
CCc1ccc(NC(=O)c2cc3c(=O)n(Cc4cccnc4)ccc3nc2C)cc1	-1.59	–
CC(C)CCN(C(=O)Nc1ccc(Cl)c(Cl)c1)C(C)c1cccs1 (stereo not drawn)	0	–
Cc1ccc(C)c(NC(=O)Cn2ccn(-c3ccc(F)cc3)c(=O)c2=O)c1	-4.42	–
N#Cc1ccccc1Cn1cnc2nc3c(cc2c1=O)CCCC3	-10.6	–

Structure (SMILES)	activity change, negative = inhibition [%]	Potency
O=C1CN(C(=O)Nc2ccccc2C(F)(F)F)C(c2ccccc2)c2c(sc3c2CCCC3)N1 (stereo not drawn)	4.23	–
CCN(CCCNC(=O)c1cc2c(=O)n(CC)c3ccccc3c2s1)Cc1ccccc1	–	18.5 µM (active)
CCOC(=O)c1nc(Nc2ccc(C(=O)OC)cc2)c2ccccc2n1	-14.8	–
CCc1cccc(NC(=O)Cn2nc(CC)n3c(cc4cc(C)ccc43)c2=O)c1	-12.5	–
O=C(CSc1oc(-c2ccc(F)cc2)nc1S(=O)(=O)c1ccc(Br)cc1)NC1CCCCC1	4.26	–
COc1cc(NC(=O)c2cc(C3CC3)nc3c2c(C)nn3-c2ccccc2)cc(OC)c1	2.09	–
COc1ccccc1Nc1c2c(nc3ccc(NC(=O)/C=C/c4cc(OC)c(OC)c(OC)c4)cc13)CCCC2	–	3.29 µM (active)
Cc1ccc(C)c(N2CCN(CCCNC(=O)Nc3ccc(Cl)cc3)CC2)c1	–	18.5 µM (active)
CC1=C(C(=O)OCC(C)C)C(c2ccc(OCc3ccccc3)cc2)N2C(=O)CCSC2=N1 (stereo not drawn)	-27.7	–
CCOC(=O)c1c(C)[nH]c(CCC(=O)Nc2ccc(OC)c(OC)c2)c1C	0.489	–
COc1cc2nc(SCC(=O)Nc3ccccc3F)n3nc(-c4ccccc4)nc3c2cc1OC	-0.468	–
Cc1cc2ccccc2n1CCNC(=O)c1ccc(F)cc1	1.95	–
CCOC(=O)c1ccc(NC(=O)c2c(NCc3cccs3)sc3c2CCCC3)cc1	-12.1	–
COc1cc(NC(=O)Cn2nc(-c3ccc(C)c(C)c3)ccc2=O)cc(OC)c1	-5.32	–
CC(C)S(=O)(=O)c1oc(-c2ccc(F)cc2)nc1S(=O)(=O)c1ccc(F)cc1	–	0.521 µM (active)
CC(C)C12CN3CC(C(C)C)(CN(C1)C3c1ccc(OCc3ccccc3)cc1)C2=O (stereo not drawn)	-2.1	–
CC(C)(C)c1ccc(OCC(=O)N2CCC(c3nc4ccccc4s3)CC2)cc1	-9.26	–
CCOc1ccccc1N(CC)C(=O)c1cc2ccc3cccnc3c2[nH]1	-0.703	–
CCc1ccc(NC(=O)c2cc(S(=O)(=O)NC3CCCCCC3)ccc2F)cc1	-22.4	–
Cc1ccc(S(=O)(=O)c2cn(Cc3ccccc3)c3cc(N4CCCC4)c(F)cc3c2=O)c(C)c1	-7.49	–
Cn1nnnc1SCCCNCc1ccc(Cl)cc1	-9.59	–
COc1cc(OC)c(NC(=O)N2CC3CCCN3c3ccccc32)cc1Cl (stereo not drawn)	-2.08	–
Cc1cccc(N2CCN(C(=O)c3ccc4c(c3)CCN4S(=O)(=O)c3ccccc3)CC2)c1C	-12.5	–
CCCCOC(=O)CSc1ncnc2sc3c(c12)CCC(C)C3 (stereo not drawn)	-0.119	–
